Compound activity as filed in PubChem.
NR1D1 modulator: modulators of Rev-erb alpha DNA binding, primary screen, biochemical, FITC-DNA, fluorescence polarization, uHTS. activity, % at 10 µM. hit rate 0.79% among 370,000. AID 1259318, 2017. Rev-erbα–FITC-DNA binding, 90 min. Nuclear receptor subfamily 1 group D member 1 (Homo sapiens), P20393;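 active = activity above about 14%, limit read from the data; passing the limit was not always enough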;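 note: 0% = DMSO wells with 35 nM protein and 100% = DMSO wells with 750 nM protein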
Target sequence (P20393 whole entry, looked up): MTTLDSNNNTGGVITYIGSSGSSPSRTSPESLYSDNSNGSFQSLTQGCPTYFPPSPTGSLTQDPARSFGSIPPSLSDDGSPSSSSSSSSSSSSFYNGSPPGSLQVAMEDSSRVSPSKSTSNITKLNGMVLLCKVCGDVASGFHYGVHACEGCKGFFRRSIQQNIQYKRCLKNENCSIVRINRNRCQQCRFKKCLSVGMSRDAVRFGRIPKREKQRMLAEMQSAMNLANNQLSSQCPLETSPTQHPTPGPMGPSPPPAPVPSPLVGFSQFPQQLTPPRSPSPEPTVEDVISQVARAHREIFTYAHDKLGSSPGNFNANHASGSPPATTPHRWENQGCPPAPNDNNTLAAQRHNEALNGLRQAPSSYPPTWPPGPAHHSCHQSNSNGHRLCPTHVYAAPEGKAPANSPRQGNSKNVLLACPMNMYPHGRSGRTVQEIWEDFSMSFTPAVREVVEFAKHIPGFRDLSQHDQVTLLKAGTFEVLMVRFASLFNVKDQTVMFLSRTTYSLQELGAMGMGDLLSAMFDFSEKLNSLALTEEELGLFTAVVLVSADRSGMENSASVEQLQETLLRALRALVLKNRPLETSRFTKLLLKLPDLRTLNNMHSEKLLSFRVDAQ
PP1 counter: PP1-alpha phosphatase inhibitors, primary screen, counter-screen for PP5 inhibitor project, biochemical, fluorescence, OMFP substrate, single point | inhibition, % at 6.7 µM | purified PP1alpha | hit rate 0.9% among 320,000 | AID 2235, 2010;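 active = inhibition above the mean inhibition of all tested compounds plus 3 SD, computed separately for each screening campaign, cut at about 15% in these data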
GASC-1 inh: inhibitors of GASC-1 histone demethylase, primary screen, biochemical, fluorescence, DELFIA europium. Lysine-specific demethylase 4C (Homo sapiens), Q9H3R0. GST-JMJD2C(1-420) H3K9me3 demethylation. inhibition, % at 2.35 µM. hit rate 0.069% among 330,000. AID 2099, 2009;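 active = more than half of a compound's replicate wells show inhibition beyond 50%, single wells judged on their own value; inconclusive = some, but no more than half, of replicates pass 50% inhibition; inactive = no replicate passes 50% inhibition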;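 note: signal counts dimethyl H3K9 product captured on neutravidin plate; 0% = median of DMSO wells and 100% = 0.3 times that DMSO median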
KLK7 zymogen act: proKLK7 zymogen activators, primary screen, biochemical, fluorescence intensity; Kallikrein-7 (Homo sapiens), P49862; purified proKLK7, EDANS-DABCYL substrate fluorescence; 100% is mature enzyme control, 0% vehicle; activation, % at 7 µM; hit rate 0.9% among 370,000;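 active = activation above the mean of all tested compounds plus 3 SD, computed per campaign excluding outliers beyond control limits, cut at about 13% in these data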
PG9 binder: binders of HIV-1 gp120 antibody PG9, primary screen, biochemical, TR-FRET. HIV-1 gp120 / PG9 antibody interaction. TR-FRET gp120-PG9 antibody binding. inhibition, % at 6.7 µM. hit rate 0.43% among 360,000; in the data active = inhibition above about 8.5%
PP5 inh: PP5 phosphatase inhibitors, primary screen, biochemical, fluorescence. purified PP5c, OMFP substrate fluorescence. inhibition, % at 6.7 µM. Serine/threonine-protein phosphatase 5 (Homo sapiens), P53041. hit rate 0.18% among 320,000;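 active = inhibition above the campaign's mean inhibition across all tested compounds plus 3 SD, cut at about 9.5% in these data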;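 note: 0% = DMSO only and 100% = 100 µM cantharidin control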
PP5 conf: PP5 phosphatase inhibitors, confirmation, biochemical, fluorescence, human; inhibition, % at 6.7 µM; Purified PP5, fluorogenic phosphatase substrate; AID 2331, 2010; shares compounds with PP5 inh; hit rate 22% among 460; in the data active = inhibition above about 9.5%
PP1 inh counter: PP1 phosphatase inhibitors, counter-screen for PP5 inhibitor project, biochemical, fluorescence, triplicate. shares compounds with PP5 inh. PP1 enzyme, fluorescent phosphatase substrate. inhibition, % at 6.7 µM. hit rate 4% among 460; in the data active = inhibition above about 16%
Active calls of the source: *; ? = inconclusive; . = not tested or not shown. In the library only some 2.8% were active in any assay of this set; here they are far more common.

SMILES | NR1D1 modulator | PP1 counter | GASC-1 inh | KLK7 zymogen act | PG9 binder | PP5 inh | PP5 conf | PP1 inh counter
N#Cc1c(N)nc(SCc2ccncc2)c(C#N)c1-c1cccs1 | 9 | 3 | 6 | 2 | 0 | 3 | . | .
O=C(O)c1cc(N/N=C/c2cccnc2)ccc1Cl | -3 | -2 | 19 | 0 | -5 | 0 | . | .
C[C@@H]1CN([C@H](C)CO)C(=O)c2cc(NS(=O)(=O)c3ccccc3)ccc2O[C@@H](C)CCCCO[C@@H]1CN(C)Cc1ccc(Cl)c(Cl)c1 | -5 | . | . | 0 | -1 | . | . | .
O=C1C=C(c2cccc3c2Oc2ccccc2S3)C[C@@H](c2ccc3c(c2)OCO3)C1 | 3 | . | . | -1 | -1 | . | . | .
CCOC(=O)C1CCCN(CC(O)COc2ccc(OC)cc2C(C)(C)C)C1 (stereo not drawn) | 0 | 1 | 1 | 0 | 1 | 11* | 0 | -4
COC(CNC(=O)c1ccc(CS(=O)(=O)c2ccccc2)o1)OC | -5 | 1 | -7 | 0 | -2 | 14* | -3 | -4
O=C(Nc1nnc(SCc2ccccc2)s1)c1cccc([N+](=O)[O-])c1 | -2 | 4 | 1 | 0 | 0 | 1 | . | .
O=C(O)[C@H](O)[C@@H](O)C(=O)O | 0 | -7 | . | -1 | 0 | -4 | . | .
COc1ccccc1C(=O)COC(=O)c1cc(=O)[nH]c2ccccc12 | 14 | -1 | 9 | -3 | 5 | -2 | . | .
CCCc1ccc(Oc2cn[nH]c2-c2ccc(O)cc2O)cc1 | 7 | 6 | . | 0 | -2 | 10.0* | 4 | 7
COc1ccc(C(=O)N/N=C/c2c[nH]c3ccccc23)cc1 | 3 | -6 | -24 | 1 | -4 | 1 | . | .
O=S(=O)([N-]c1nc2ccccc2nc1-n1cc[n+](Cc2ccccc2)c1)c1ccccc1 | -7 | -4 | -3 | 4 | -3 | -3 | . | .
Cc1cc(C2(c3ccc(O)c(C)c3)C(=O)Nc3ccccc32)ccc1O | 5 | 8 | -9 | 0 | -1 | 16* | 6 | 5
Cn1c(=O)c2cc(NC(=O)Nc3ccccc3)ccc2n1Cc1ccccc1 | 5 | . | . | -1 | 0 | . | . | .
CCCOc1ccc(C(=O)N/N=C/c2c[nH]c3ccc(Br)cc23)cc1 | -1 | 4 | 0 | -2 | -2 | 12* | 5 | 2
O=C(N1CCOCC1)N1CCN(C(c2ccccc2)c2ccccc2)CC1 | 4 | -4 | 2 | 1 | 3 | 10* | -2 | -4
FC(F)(F)c1ccc(Oc2ccc3c(C(F)(F)F)cc(C(F)(F)F)nc3n2)cc1 | 0 | -1 | -4 | 0 | -2 | -1 | . | .
Cc1cc(C(=O)CSc2nc3ccccc3c(=O)[nH]2)c(C)n1CC1CCCO1 (stereo not drawn) | 1 | 0 | -2 | 0 | 0 | 15* | -4 | -2
Cc1c(CC(=O)NCCC(C)C)c(=O)oc2cc3c(cc12)CCC(C)(C)O3 | 7 | -2 | 7 | -4 | -1 | 0 | . | .
O=[N+]([O-])c1cccc(S(=O)(=O)[N-]c2nc3ccccc3nc2-n2cc[n+](Cc3ccccc3)c2)c1 | -8 | 5 | 7 | -1 | 1 | 13* | -2 | 2
O=C1C(Nc2ccccc2)=C(N2CCCCC2)C(=O)c2ccccc21 | 7 | 2 | 1 | 0 | 0 | 10* | 33* | 0
NNC(=O)CCc1ccc(S(=O)(=O)N2CCOCC2)cc1 | -2 | -3 | 9 | . | . | 11* | -1 | -1
O=C(O)[C@@H](O)[C@H](O)C(=O)O | -2 | 2 | -5 | 0 | -2 | 11* | 7 | 0
CCN(CC(=O)Nc1ccc(NC(C)=O)cc1)CC(=O)Nc1cccc(Cl)c1 | 7 | 0 | -4 | 0 | -2 | 9.8* | -3 | -2
CC(C)C[C@H]1CN=C(Nc2ccccc2)N1CCCCc1ccccc1 | -10 | 4 | 0 | -1 | 0 | 46* | -4 | -7
SMILES | NR1D1 modulator | PP1 counter | GASC-1 inh | KLK7 zymogen act | PG9 binder | PP5 inh | PP5 conf | PP1 inh counter
COC(=O)[C@H](C(C)C)N1Cc2nnn(Cc3ccccc3)c2C=CS1(=O)=O | -1 | . | . | -1 | . | . | . | .
C#CCN1CC(N(C)CCOC(=O)c2ccc(F)cc2)CS1(=O)=O (stereo not drawn) | -2 | . | . | 0 | . | . | . | .
O=C(c1cccc(C(F)(F)F)c1)N1CCC(O)(CS(=O)(=O)Cc2ccccc2Cl)CC1 | -2 | -1 | -2 | 0 | 1 | 11* | -3 | -4
CCC(=O)N1CCc2cc(OC)c(OC)cc2C1COc1ccc(C(=O)OC)cc1 (stereo not drawn) | -2 | -3 | -3 | 0 | 0 | 0 | . | .
CCN(CC(=O)Nc1ccc(NC(C)=O)cc1)CC(=O)Nc1ccc(Cl)c(Cl)c1 | -1 | 3 | -33 | 0 | 0 | -1 | . | .
O=C(N1CCCCC1)N1CCN(C(c2ccccc2)c2ccccc2)CC1 | 1 | 1 | -11 | 0 | 1 | 3 | . | .
C=C(C)Cn1c2ccc(NC(=O)CCc3cccc(Cl)c3)cc2c(=O)n1C | -2 | . | . | 12 | -2 | . | . | .
COc1ccc(Oc2ccc3c(C(F)(F)F)cc(C(F)(F)F)nc3n2)cc1 | -1 | 0 | -4 | 0 | 0 | 16* | 3 | 1
COC(=O)[C@]12CCCCC=C1N(Cc1ccc(OC)cc1)C(=O)[C@@H]2CC(=O)NCc1ccc(OC)c(OC)c1 | -7 | . | . | 0 | . | . | . | .
O=C(/C=C/c1ccc(O)cc1)c1ccc(NC2=C(N3CCCCC3)C(=O)c3ccccc3C2=O)cc1 | -6 | 4 | ? | 8 | -1 | 9.9* | 37* | 1
COCC(=O)N(Cc1cc2cccc(C)c2[nH]c1=O)c1ccccc1 | -1 | -3 | 5 | 0 | -2 | 10.0* | -2 | -3
O=C(O)c1cc(N/N=C/c2ccncc2)ccc1Cl | 6 | -8 | 3 | 0 | -5 | 11* | 0 | -2
COc1ccc(-c2csc(NC(=O)c3ccccc3S(C)(=O)=O)n2)cc1 | 3 | -20 | 2 | 0 | -1 | 11* | -1 | 0
CO/N=C(\CCC(=O)O)c1cccs1 | 1 | -1 | 2 | 0 | -2 | 9.7* | -6 | -4
Cc1ccc(OCCn2cc(/C=N/NC(=O)c3ccncc3)c3ccccc32)cc1 | 3 | 8 | 2 | -3 | 2 | 9.9* | 1 | 3
